# Data from PubChem BioAssay AID1053125 (Broad Institute, 2014).
# Potency and affinity values are given separately. The source made the active and inactive calls.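 Rule for the calls: active = viability loss whose fitted half-maximal concentration is at most twice the top valid tested dose; inconclusive = flat curve with 30 to 70% loss, or poor fit; inactive = the rest.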
# Assay: HepG2 cell cytotoxicity, dose response, cytotoxicity control, ATP luminescence, cherry-pick, set 6 (AID 1053125);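 note: negative values mean loss of viability signal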
row,SMILES,outcome
1,CCOC(=O)C1CCCN(CCCc2ccccc2)C1 (stereo not given),inactive
2,CC(=O)NNc1cc(N2CCOCC2)nc(N2CCOCC2)n1,inactive
3,Cc1ccc(S(=O)(=O)c2cc3c(=O)n4ccccc4nc3n(C)c2=N)cc1,inactive
4,CCc1nc2ccc(C(=O)NCCc3c[nH]c4ccccc34)cn2c1N(C=O)CCC(C)C,inactive
5,Cc1ccc(-c2nc3ccsc3c(=O)[nH]2)cc1,inactive
6,C[C@H](NC(=O)c1nc[nH]c1C(=O)N[C@@H](Cc1ccccc1)C(=O)OC(C)(C)C)C(=O)OCc1ccccc1,inactive
7,C=CCN1C(=S)CC(c2ccccc2)=Nc2ccccc21,inactive
8,CCOC(=O)C1=CN(CC2CCCO2)C=C(C(=O)OCC)C1c1ccccc1C(F)(F)F (stereo not given),inactive
9,Cc1c(C(=O)NCc2ccc(Cl)c(Cl)c2)sc(=O)n1Cc1cccc(F)c1,inactive
10,CCOCCCNC(=S)N1CCCN(c2nc3cc(C)c(C)cc3cc2C#N)CC1,inactive
11,CC(C)CCn1c(CN2CC(C)OC(C)C2)nc2c1c(=O)n(C)c(=O)n2C (stereo not given),inactive
12,NC(=O)c1cc([N+](=O)[O-])ccc1NCc1cccnc1,inactive
13,COCCCOc1cc(NCc2ccccc2)c2ncn(C(C)C)c2c1,inactive
14,CCn1c2ccccc2c(=O)c2ccccc21,inactive
15,O=C(CCCN1C(=O)CSc2ncccc21)N1CCN(Cc2ccccc2)CC1,inactive
16,CCn1c(=N)c(C(=O)NCCCOC)cc2c(=O)n3cccc(C)c3nc21,inactive
17,Cc1nc2ccc(S(=O)(=O)Nc3ccc(-c4nc5cccnc5s4)cc3)cc2s1,inactive
18,C=Cc1ccc(Cn2c(C)c(C(=O)NCc3cccc(C)c3)sc2=O)cc1,inactive

row,SMILES,outcome
1,Cc1cccn2c(=O)c3cc(C(=O)NCc4ccco4)c(=N)n(CCc4ccccc4)c3nc12,inactive
2,CCOC(=O)c1oc2c(CN3CCN(CCO)CC3)c(O)c(CC)cc2c(=O)c1-c1nc2ccccc2s1,inactive
3,COc1ccccc1C1C2=C(CC(C)(C)CC2=O)N(CC(=O)O)C2=C1C(=O)CC(C)(C)C2,inactive
4,CC(C)OCCCn1c(=N)c(C(N)=S)cc2c(=O)n3ccccc3nc21,inactive
5,Cc1cc(CNC(=O)c2ccc3c(c2)OCO3)c2ccccc2n1,inactive
6,Cc1c(O)ccc2cc(S(=O)(=O)c3ccccc3)c(=O)oc12,inactive
7,CCCN1CCc2c(sc(NC(=O)C3CCN(S(=O)(=O)c4cccs4)CC3)c2C(N)=O)C1,inactive
8,CC(C)(C)c1csc(N/N=C/c2ccc(O)cc2)n1,inactive
9,COc1cc(/C=C(\C#N)C(=O)NC(C)C)cc(Cl)c1O,inactive
10,CCN(c1ccccc1)S(=O)(=O)c1ccc(OC)c(NC(=O)CN(C)C)c1,inactive
11,Cc1c(C=O)c2ccccn2c1C(=O)c1cccs1,inactive
12,O=C(O)c1ccc(N2N=C(c3ccccc3)CC2c2ccccc2)cc1 (stereo not given),inactive
13,CCCCn1nc(NC(=O)c2cccs2)c2cc3cc(OC)ccc3nc21,inactive
14,O=c1oc2c(CN3CCCCC3)c(O)ccc2cc1-c1nc2ccccc2[nH]1,inactive
15,O=C(O)C1=CC[C@@H](c2ccc(Cl)cc2)N(S(=O)(=O)c2ccc(Cl)cc2)[C@H]1c1ccc(F)cc1,inactive
16,O=C(NS(=O)(=O)c1ccc(Cl)s1)c1ccccc1,inactive
17,CN1CCN(c2nc3ccccn3c(=O)c2/C=C(\C#N)S(=O)(=O)c2ccccc2)CC1,inactive
